According to PubChem BioAssay (NCI):
About 79,000 compounds went through this panel and 15% of them were active in at least one assay; those are over-represented in the sample as a whole. Calls of active or inactive are those of the source. Rule as the data show it: active = growth inhibition above about 70%; inactive = the rest.

Experiment: NCI Yeast Anticancer Drug Screen. Data for the mec2-1 strain (AID 157)
Settings: S. cerevisiae mec2-1 strain, stronger effect = higher value
Method: Growth inhibition of yeast strains with defined genetic alterations is measured as a screen for potential anti-cancer activity. Selected strains with alterations in DNA damage repair or cell cycle control were exposed to compounds and growth inhibition was measured relative to vehicle treated controls. The strain used in this assay is mec2-1

[1] = at 5.0 µM (retest, dose inferred, filed as 0.5)
[2] = at 50.0 µM (retest, dose inferred, filed as 5.0)

Measured: growth inhibition

COc1ccc(C(=O)OCCc2ccccc2)cc1
inactive: at 1.2 µM -1% | at 3.7 µM -4% | [1] -28% | at 11.0 µM -4% | at 33.0 µM -5% | [2] -14% | at 50.0 µM 1.85% | at 100.0 µM -5%

COc1ccc2nc3cccc([N+](=O)[O-])c3c(NCCCO)c2c1
active: at 1.2 µM 93% | at 3.7 µM 96% | [1] 97% | at 11.0 µM 98% | at 33.0 µM 98% | [2] 99% | at 50.0 µM 91% | at 100.0 µM 96%

CC(=O)CC[N+](C)(C)C
inactive: at 1.2 µM 4% | at 3.7 µM -3% | [1] 22% | at 11.0 µM -1% | at 33.0 µM -7% | [2] 59% | at 50.0 µM -22.7% | at 100.0 µM 4%

Cc1nc2ccccc2c(=O)n1NC(=O)c1ccc(CS)cc1
inactive: at 1.2 µM -16% | at 3.7 µM -4% | [1] -27% | at 11.0 µM -13% | at 33.0 µM 23% | [2] 1%
active: at 50.0 µM 76.2% | at 100.0 µM 97%

O=C1C(Br)=CC(Br)(Br)C=C1Br
inactive: at 1.2 µM 6% | at 3.7 µM 28% | at 11.0 µM 51%
active: [1] 100% | at 33.0 µM 99% | [2] 97% | at 50.0 µM 93.5% | at 100.0 µM 99%
